Measured values from PubChem BioAssay (NCATS).
Several values for one entry are separate records, joined by “and”; a condition that tells them apart may be missing. Equal values may be shown once. Results filed as inconclusive are left out. A call without a number means that no potency is given here. Activity calls are given as the source filed them. Unless noted, the call rests on the fitted dose curve; in most records, active means well fitted curve in the direction sought with a large enough effect; inconclusive means small, poorly fitted or top-dose-only effect, or another doubt; inactive means no such curve, though single readings can be large; an effect the other way counts as inactive or inconclusive.

Tests used:
[1] = Cell Viability - H-4-II-E (AID 543);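 further: cells exposed to compound for 40 hours; nearly all actives have a fitted effect of over 35% in size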
Summary of the method: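 AC50 from Hill-modelled qHTS concentration-response curves. H-4-II-E rat hepatoma cells in complete medium, 40 hr exposure at 37 °C, viability by CellTiter-Glo ATP luminescence.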

[2] = Cell Viability - LYMP2-001 (AID 921); further: series mostly up to about 92 µM; nearly all actives have a fitted effect of over 70% in size
Summary of the method: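 qHTS, 1536-well; lymphoblastoid cells, 24 hr compound, 37 C; ATP by CellTiter-Glo, 30 min RT; luminescence; Hill-fit AC50.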

[3] = MultiTox-Fluor Cytotoxicity Assay - LYMP1-001 - Live Cells (AID 947)
[4] = Cell Viability - LYMP1-003 - Assay at 40 hr (AID 964); further: series mostly up to about 92 µM; nearly all actives have a fitted effect of over 60% in size
Summary of the method: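 Acute toxicity is scored as a concentration-dependent loss of intracellular ATP in LYMP1-003 cells (2500/well, complete medium) after 40 hr at 37 C, measured by CellTiter-Glo luminescence; AC50 values derive from standard Hill modelling.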

[5] = Cell Viability - LYMP2-004 (AID 966); further: nearly all actives have a fitted effect of over 65% in size
Summary of the method: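 Viable-cell number estimated from ATP luminescence (CellTiter-Glo) in 2500 human lymphoblastoid cells/well after 24 hr at 37 C with compound. AC50 fitted to the standard Hill equation.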

[6] = Cell Viability - LYMP2-005 (AID 967); further: series mostly up to about 92 µM
Summary of the method: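 qHTS viability screen in LYMP2-005 cells: 24 h at 37 C with compound, ATP luminescence via CellTiter-Glo, AC50 from Hill curves.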

[7] = Cell Viability - LYMP2-009 (AID 968); further: series mostly up to about 92 µM; nearly all actives have a fitted effect of over 55% in size
[8] = Cell Viability - LYMP2-017 (AID 972);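 further: series mostly up to about 92 µM; cells exposed to compound for 24 hours at 37 °C; nearly all actives have a fitted effect of over 55% in size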
Summary of the method: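 In this qHTS format, lymphoblastoid cells in complete medium receive test compound for a day at 37 C before ATP content is quantified by luciferase luminescence. Reported AC50 figures come from standard Hill-equation curve fitting.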

[9] = Cell Viability - LYMP2-019 (AID 973); further: nearly all actives have a fitted effect of over 55% in size
Summary of the method: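 AC50 values come from Hill-equation modelling of qHTS concentration-response curves, where viability is measured as luciferase-based ATP luminescence in the lymphoblastoid line after 24 hr compound exposure in complete culture medium.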

[10] = Cell Viability - LYMP2-002 (AID 977);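 further: series mostly up to about 92 µM; compound exposure lasted 24 h at 37 °C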
Summary of the method: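 Human lymphoblastoid cells, 2500/well, complete medium; 5 h 37 C settle; compound 24 h 37 C; CellTiter-Glo, 30 min RT; luminescence. Decrease in ATP = cytotoxicity; AC50 via Hill equation.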

[11] = Cell Viability - LYMP2-006 (AID 978);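 further: series mostly up to about 92 µM; cells exposed to compound for 24 hours; nearly all actives have a fitted effect of over 60% in size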
Summary of the method: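 Concentration-dependent loss of intracellular ATP in a human lymphoblastoid line after 24 hr treatment at 37 C was measured by CellTiter-Glo luminescence, with AC50 values obtained from standard Hill-equation modelling.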

[12] = Cell Viability - LYMP2-020 (AID 986); further: series mostly up to about 92 µM; nearly all actives have a fitted effect of over 55% in size
Summary of the method: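 Cells at 2500 per well receive a 24 hr compound exposure at 37 C. Viability is measured as ATP-dependent luciferase luminescence, with AC50 modeled from qHTS concentration-response curves.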

[13] = Cell Viability - LYMP2-022 (AID 987); further: nearly all actives have a fitted effect of over 55% in size
Summary of the method: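 In this qHTS cytotoxicity screen, compound titrations were incubated 24 hr at 37 C with human lymphoblastoid cells in complete medium. Luciferase-based ATP luminescence provided the viability signal.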

[14] = Cell Viability - LYMP2-024 (AID 988); further: nearly all actives have a fitted effect of over 60% in size
Summary of the method: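 Cells at 2500 per well received compound for 24 hr after a 5 hr settling period. Viability was scored by CellTiter-Glo luminescence, with AC50 from Hill fits.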

[15] = qHTS assay for small molecule antagonists of retinoid X receptor alpha signaling (AID 588546; active means well fitted inhibition curve with a large enough effect in the signal ratio, with a control signal flat, not every such curve was filed as active; the % refers to the signal ratio;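 further: cells stimulated with 9-cis-retinoic acid as agonist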); details: HEK293T RXRa-UAS-bla, beta-lactamase ratio, antagonist mode; measured here: W530 green channel, cytotoxicity proxy
Summary of the method: (§1)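 Beta-lactamase reporter inhibition, read as CCF4 fluorescence ratio (ex 405, em 460/530 nm) after 2 h at RT. HEK293T UAS-bla cells, 2500/well, were stimulated with 9-cis-RA at 500 or 100 nM final alongside test compound for 18 h at 37 C.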

[16] = target: Retinoic acid receptor RXR-alpha (Homo sapiens) (UniProt P19793); assay: as above; details: HEK293T RXRa-UAS-bla, beta-lactamase ratio, antagonist mode
Summary of the method: as §1

[17] = target: Thyroid hormone receptor beta (Homo sapiens) (UniProt P10828); assay: qHTS assay for small molecule antagonists of thyroid hormone receptor beta signaling (AID 588547; active means well fitted inhibition curve with a large enough effect in the signal ratio, with a control signal flat, not every such curve was filed as active; the % refers to the signal ratio;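 further: cells stimulated with 0.4 nM T3 agonist during compound exposure; series mostly up to about 77 µM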); details: TR-UAS-bla HEK293, beta-lactamase ratio, antagonist mode, 18 h
Summary of the method: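 TR-UAS-bla GripTite HEK293 cells in 2% charcoal/dextran FBS medium; compounds 0.59 nM to 92 uM with T3 at 0.4nM final, 18 h at 37 C. Beta-lactamase read by CCF4 fluorescence (460/530 nm); Hill fits gave IC50 and efficacy.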

[18] = qHTS assay for small molecule disruptors of the mitochondrial membrane potential - 5 hr assay (AID 651755; calls by dose curve; further: nearly all actives have a fitted effect of over 40% in size)
Summary of the method: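 Read-out: ratiometric Mito-MPS fluorescence, green monomer (ex 490/em 535) vs red mitochondrial aggregate (ex 540/em 590). HepG2 cells treated 5 hr at 37C before 30 min dye loading.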

[19] = target: Nuclear receptor subfamily 1 group I member 2 (Rattus norvegicus) (UniProt Q9R1A7); assay: qHTS assay for small molecule activators of the rat pregnane X receptor (rPXR) signaling pathway (AID 651751; call rule not given here); details: rPXR reporter cells, luciferase (One-Glo), 24 h
[20] = qHTS assay for environmental chemicals that activate the Aryl hydrocarbon Receptor (AhR) signaling pathway (AID 651777); details: 1A2-DRE human hepatoma cells, luciferase, 24 h; activation: stronger effect = higher value; further: nearly all actives have a fitted effect of over 15% in size
Summary of the method: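 Reporter gene assay: hepatoma cells with DRE/CYP1A2-luciferase, 24 hr compound incubation at 37 C, 5% CO2, luminescence after One-Glo (30 min, RT).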

Retinoic acid receptor RXR-alpha (Homo sapiens), sequence (P19793 whole entry, looked up): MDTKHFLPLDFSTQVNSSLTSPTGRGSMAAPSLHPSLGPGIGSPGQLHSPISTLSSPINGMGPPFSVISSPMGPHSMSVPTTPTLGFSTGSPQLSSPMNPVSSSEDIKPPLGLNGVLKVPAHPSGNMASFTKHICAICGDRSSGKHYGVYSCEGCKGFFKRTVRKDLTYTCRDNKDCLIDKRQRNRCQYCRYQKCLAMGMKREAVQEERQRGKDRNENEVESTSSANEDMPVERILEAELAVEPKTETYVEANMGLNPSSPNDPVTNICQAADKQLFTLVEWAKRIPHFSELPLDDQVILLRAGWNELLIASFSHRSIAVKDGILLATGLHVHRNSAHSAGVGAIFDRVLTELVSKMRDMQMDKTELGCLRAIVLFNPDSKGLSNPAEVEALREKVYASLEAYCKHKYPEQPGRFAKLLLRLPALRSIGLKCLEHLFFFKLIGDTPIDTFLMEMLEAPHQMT
Nuclear receptor subfamily 1 group I member 2 (Rattus norvegicus), sequence (Q9R1A7 whole entry, looked up): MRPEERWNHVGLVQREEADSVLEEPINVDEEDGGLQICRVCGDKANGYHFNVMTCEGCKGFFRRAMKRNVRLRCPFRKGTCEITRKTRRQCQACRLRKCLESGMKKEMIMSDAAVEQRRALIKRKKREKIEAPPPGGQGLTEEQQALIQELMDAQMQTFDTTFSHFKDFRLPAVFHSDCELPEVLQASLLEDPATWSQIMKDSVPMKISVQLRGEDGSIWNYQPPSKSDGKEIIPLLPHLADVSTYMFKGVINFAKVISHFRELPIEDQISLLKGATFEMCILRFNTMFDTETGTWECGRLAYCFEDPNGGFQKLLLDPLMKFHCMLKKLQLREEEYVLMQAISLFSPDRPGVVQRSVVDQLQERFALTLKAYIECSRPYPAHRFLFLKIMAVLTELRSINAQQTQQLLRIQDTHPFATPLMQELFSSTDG
Thyroid hormone receptor beta (Homo sapiens), sequence (P10828 whole entry, looked up): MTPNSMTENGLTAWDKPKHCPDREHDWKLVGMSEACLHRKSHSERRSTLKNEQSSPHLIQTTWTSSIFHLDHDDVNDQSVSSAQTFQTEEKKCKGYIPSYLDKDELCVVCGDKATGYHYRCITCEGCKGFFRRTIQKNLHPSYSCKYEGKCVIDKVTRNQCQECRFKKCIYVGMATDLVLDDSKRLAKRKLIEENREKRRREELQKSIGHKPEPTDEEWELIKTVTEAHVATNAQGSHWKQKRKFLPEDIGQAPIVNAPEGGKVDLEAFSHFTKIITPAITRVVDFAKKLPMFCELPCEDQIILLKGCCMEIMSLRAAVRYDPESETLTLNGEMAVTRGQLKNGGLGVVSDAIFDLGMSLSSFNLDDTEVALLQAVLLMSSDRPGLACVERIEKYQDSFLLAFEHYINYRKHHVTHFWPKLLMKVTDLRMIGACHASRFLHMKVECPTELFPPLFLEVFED

Row | SMILES | Potency [1] | Potency [2] | Potency [3] | Potency [4] | Potency [5] | Potency [6] | Potency [7] | Potency [8] | Potency [9] | Potency [10] | Potency [11] | Potency [12] | Potency [13] | Potency [14] | max response [15] | max response [16] | activity change % (negative = inhibition) [17] | Potency [18] | max response [19] | activation [20]
1 | CCCCOC(=O)COc1ccc(Cl)cc1Cl | inactive | inactive | inactive | inactive | inactive | inactive | inactive | inactive | inactive | inactive | inactive | inactive | inactive | inactive | -10.2% and -6.39% | 5.43% (inactive) and -12.7% (inactive) | 7.32% (inactive) and -4.27% (inactive) | inactive | -2.3% (inactive) and -1.06% (inactive) | –
2 | CCCCNCC | inactive | inactive | inactive | inactive | inactive | inactive | inactive | inactive | inactive | inactive | inactive | inactive | inactive | inactive | -20.9% | 4.6% (inactive) | – | inactive | 1.14% (inactive) | -0.56% (inactive)
3 | C/C(Cl)=C/CCl | inactive | inactive | inactive | inactive | inactive | inactive | inactive | inactive | inactive | inactive | inactive | inactive | inactive | inactive | -2.04% | 6.91% (inactive) | 0.318% (inactive) | inactive | -2.47% (inactive) | 0.708% (inactive)
4 | Cc1c(N)cccc1Cl | inactive | inactive | inactive | inactive | inactive | inactive | inactive | inactive | inactive | inactive | inactive | inactive | inactive | inactive | 0.883% | 1.61% (inactive) | 0.909% (inactive) | inactive | 7.66% (inactive) | -0.26% (inactive)
5 | O=C(OCc1ccccc1)c1ccccc1O | inactive | inactive | inactive | inactive | inactive | inactive | inactive | inactive | inactive | inactive | inactive | inactive | inactive | inactive | -7.45% and -18.3% | -0.686% (inactive) and -0.189% (inactive) | -8.64% (inactive) | inactive | -3.94% (inactive) and -2.55% (inactive) | -0.76% (inactive) and -0.296% (inactive)
6 | CCOC(=O)C1OC1c1ccccc1 (configuration not stated) | inactive | inactive | – | inactive | inactive | inactive | inactive | inactive | inactive | inactive | inactive | inactive | inactive | inactive | -0.854% | 9.69% (inactive) | 6.36% (inactive) | inactive | 9.31% (inactive) | -0.0092% (inactive)
7 | COc1cc(-c2ccc(N=C=O)c(OC)c2)ccc1N=C=O | inactive | inactive | inactive | inactive | inactive | inactive | inactive | inactive | inactive | inactive | inactive | inactive | inactive | inactive | -13.8% | -6.94% (inactive) | -7.61% (inactive) | inactive | – | 0.786% (inactive) and 6.25% (inactive)
8 | c1ccncc1 | inactive | inactive | inactive | inactive | inactive | inactive | inactive | inactive | inactive | inactive | inactive | inactive | inactive | inactive | – | – | -8.3% (inactive) | inactive | 3.74% (inactive) | -1.01% (inactive)
9 | Cc1cccnc1 | inactive | inactive | inactive | inactive | inactive | inactive | inactive | inactive | inactive | inactive | inactive | inactive | inactive | inactive | -1.12% | 7.72% (inactive) | 13.1% (inactive) | inactive | -3.97% (inactive) | 0.348% (inactive)
10 | CCC(Cl)CC(Cl)C(Cl)C(Cl)C(Cl)C(C)Cl (configuration not stated) | inactive | inactive | inactive | inactive | inactive | inactive | inactive | inactive | inactive | inactive | inactive | inactive | inactive | inactive | 7.22% | -1.06% (inactive) | -1.45% (inactive) | inactive | – | -0.274% (inactive)
11 | c1ccc(CSCc2ccccc2)cc1 | inactive | inactive | inactive | inactive | inactive | inactive | inactive | inactive | inactive | inactive | inactive | inactive | inactive | inactive | -3.11% | 1.24% (inactive) | -5.66% (inactive) | inactive | -1.32% (inactive) | -0.759% (inactive)
12 | CCCC(=O)OC(=O)CCC | inactive | inactive | inactive | inactive | inactive | – | inactive | inactive | inactive | inactive | inactive | inactive | inactive | inactive | -8.03% and -4.72% | 2.23% (inactive) and 15.8% (inactive) | 18.6% (inactive) and 0.261% (inactive) | inactive | -1.94% (inactive) and 0.492% (inactive) | 0.206% (inactive) and -0.322% (inactive)
